Experimental data published in PubChem BioAssay (NCATS).
Where “and” joins values, the source holds several entries; their conditions need not be identical. Identical values can stand only once. Inconclusive results are not listed. Calls of active or inactive are those of the source. Unless noted, calls come from the whole dose curve; as a rule, active = well fitted curve in the direction sought with a large enough effect; inconclusive = small, poorly fitted or top-dose-only effect, or another doubt; inactive = no such curve, though single readings can be large; an effect the other way counts as inactive or inconclusive.

Tests used:
[1] = AP1 Signaling Pathway (AID 357; active = well fitted curve in either direction with a large enough effect, not every such curve was filed as active;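 note: ME-180 reporter cells stimulated with EGF at its EC50 level; % is set by controls: 0 for no effect and ±100 for the full control effect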)
In short: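 A ratiometric CCF4 readout (405 nm excitation; 460 and 530 nm emission) quantified AP-1-driven beta-lactamase in ME-180 cells after 5 h with compound and EC50 EGF; AC50 values were derived for activators and inhibitors.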

[2] = target: Cytochrome P450 1A2 (Homo sapiens) (UniProt P05177); assay: p450-cyp1a2 (AID 410; calls by dose curve;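 note: -100% = full effect of reference inhibitor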)
In short: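 O-Demethylation of luciferin 6' methyl ether by human CYP1A2 is monitored as luciferase luminescence. Substrate sits at Km (100uM); enzyme is 20nM. Values are scaled to 57 uM furafylline as maximal inhibition.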

[3] = NFAT Signaling Pathway (AID 444; active = well fitted curve in either direction with a large enough effect, not every such curve was filed as active;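 note: carbachol stimulus at about its EC50 of 1 µM final; % is set by controls: 0 for no effect and ±100 for the full control effect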); settings: Jurkat NFAT-bla M1, carbachol, beta-lactamase ratio, 5 h
In short: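 Read-out: CCF4 FRET ratio (460 nm/530 nm) after 1 h RT dye loading, used for %activity and AC50 from titration series. Cells: Jurkat NFAT-β-lactamase/M1 line, treated with compound plus 1 uM carbachol for 5 h, 37 °C.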

[4] = Stat Signaling Pathway (AID 446; active = well fitted curve in either direction with a large enough effect, not every such curve was filed as active;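 note: ME-180 cervical cancer cells given 40 pM IL-6 alongside compound; SIE-controlled beta-lactamase reporter measured as 460/530 nm FRET emission ratio; % is set by controls: 0 for no effect and ±100 for the full control effect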)
In short: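 Compound effects on IL-6-induced STAT reporter activity were measured in ME-180 cells. After overnight culture, cells were co-treated with 40 pM IL-6 for 5 hrs before beta-lactamase substrate loading at room temperature.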

[5] = target: Glucocorticoid receptor (Homo sapiens) (UniProt P04150); assay: GR-GFP Redistribution (AID 450;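 active = compounds whose dose series gives a full or clear partial fitted curve of increased nuclear translocation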; note: potency is the fitted concentration of half-maximal effect); settings: U2OS GR-GFP nuclear translocation, laser cytometry, 2 h
[6] = target: Glucocorticoid receptor (Homo sapiens) (UniProt P04150); assay: GR-EFC Redistribution (AID 451; calls by dose curve; note: potency is the fitted concentration of half-maximal effect); settings: CHO-K1 GR-EFC translocation, beta-gal luminescence, 2 h
In short: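 Translocation of GR-ED fusion to nuclear EA restores b-gal, read by luminescence after 1 h room-temperature detection. Engineered CHO-K1 biosensor cells, 1,000/well, exposed 2 h at 37 C to titrations up to 46 uM final.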

[7] = target: Mitogen-activated protein kinase 10 (Mus musculus) (UniProt Q61831); assay: JNK3 AlphaScreen Assay (AID 530; active = well fitted curve in either direction with a large enough effect, not every such curve was filed as active;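 note: kinase came from lysate of stimulated human HepG2 cells; signal reports phosphorylation of biotinylated GST-cJun 1-79 at Ser73 with 10 µM ATP; % is set by controls: 0 for no effect and ±100 for the full control effect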)
In short: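 qHTS titrations with 15 min compound pre-incubation before adding ATP (10 uM final). Read-out: AlphaScreen of Ser73-phosphorylated biotin-GST-cJun using HepG2 lysate JNK3 activated by IL-1β and TNFα.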

[8] = target: 3',5'-cyclic-AMP phosphodiesterase 4B (Homo sapiens) (UniProt Q07343); assay: qHTS Assay for Inhibitors of PDE-IV (AID 607; active = well fitted activation curve with a large enough effect in the main read-out, with a control signal flat, not every such curve was filed as active; note: % of control where 0% means no effect)
In short: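 ACTOne HEK293 cells carry a modified cAMP-gated CNG channel and express endogenous PDE4; plated 1000 cells/well, compounds up to 22.9 uM final. Membrane-potential dye fluorescence (ex 535/em 590) was read; parental cells received 10 uM forskolin + 100 uM RO 20-1724.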

[9] = qHTS Assay for Lipid Storage Modulators (AID 1519; calls by dose curve); settings: Drosophila S3 cells, BODIPY lipid droplet/cell ratio, laser cytometry, cells loaded with oleic acid; for activity change, negative = inhibition: at 25.7 µM (top of the series)
In short: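 Cells seeded at 5,000 per well were treated with compounds over a concentration series and loaded with oleic acid (400 uM, as added). Lipid droplet fluorescence (488 nm excitation, 500-530 nm channel) was read by laser-scanning cytometry and normalized to 20 uM Triacsin C.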

[10] = target: ATP-dependent 6-phosphofructokinase (Trypanosoma brucei brucei) (UniProt O15648); assay: qHTS Assay to Find Inhibitors of T. brucei phosphofructokinase: hit validation (AID 492961)
In short: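 In this biochemical qHTS validation, titrated compounds were tested against 1.25 nM PFK with 0.1 mM ATP and 0.5 mM F6P. Percent activity came from controls lacking or containing enzyme.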

[11] = target: Luciferin 4-monooxygenase (Photinus pyralis) (UniProt P08659); assay: Biochemical firefly luciferase enzyme assay for NPC (AID 624030);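 note: purified P. pyralis luciferase at 10 nM with luciferin and ATP substrate; 0% = DMSO and -100% = full luciferase inhibition by PTC124 control; nearly all actives have a fitted effect of over 70% in size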
In short: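 Direct inhibition of firefly luciferase enzyme (10 nM final, 50 mM Tris Acetate) assessed by luminescence within 5 minutes. Percent activity scaled between DMSO and PTC124 positive control, with concentration-effect curves classified by fit quality and response.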

[12] = S16 Schwann cell PMP22 intronic element firefly luciferase assay (AID 624032);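 note: plate controls were DMSO for no effect and PTC124 positive control mean for full effect; nearly all actives have a fitted effect of over 30% in size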
In short: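 Luciferase reporter of PMP22 intronic-element expression in stably transfected S16 rat Schwann cells, read by ONE-Glo luminescence after 24 h compound exposure at 37 C. Activity scaled between DMSO (0%) and positive-control PTC124; concentration-effect curves quality-classified.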

[13] = qHTS profiling for inhibitors of Plasmodium falciparum proliferation (AID 504749);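 note: 0% = DMSO vehicle and full inhibition = artemisinin control; nearly all actives have a fitted effect of over 60% in size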; settings: P. falciparum in erythrocytes, SYBR Green DNA, 72 h
In short: (§1)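 SYBR Green fluorescence of parasite DNA, read after lysis and overnight dark incubation, measured growth over 72 h in erythrocyte culture at 0.3% parasitemia and 2.5% hematocrit. Data normalised to DMSO and 0.29 uM artemisinin, with plate-drift correction.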

[14] = test system: C2A; assay: as above; settings: P. falciparum in erythrocytes, SYBR Green DNA, 72 h; series mostly up to 28.7 µM
In short: as §1

[15] = test system: CP192; assay: as above; settings: P. falciparum in erythrocytes, SYBR Green DNA, 72 h; series mostly up to 28.7 µM
In short: as §1

[16] = test system: CP262; assay: as above; settings: P. falciparum in erythrocytes, SYBR Green DNA, 72 h; series mostly up to 28.7 µM
In short: as §1

[17] = test system: FAB9; assay: as above; settings: P. falciparum in erythrocytes, SYBR Green DNA, 72 h; series mostly up to 28.7 µM
In short: as §1

[18] = target: Cytochrome P450 3A4 (Homo sapiens) (UniProt P08684); assay: qHTS Assay for Activators of Cytochrome P450 3A4 (AID 885); note: potency is the fitted concentration of half-maximal effect; nearly all actives have a fitted effect of over 65% in size
In short: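 CYP3A4 activity: Luciferin-PPXE O-dealkylation, 25uM substrate, 200mM KPO4, RT throughout. Read-out is luciferase luminescence; higher values reflect activation.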

[19] = target: Ubiquitin carboxyl-terminal hydrolase 1 (Homo sapiens) (UniProt O94782); assay: Inhibitors of USP1/UAF1: Pilot qHTS (AID 504865);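 note: rhodamine fluorescence freed from ubiquitin-rhodamine substrate followed over time; top concentration of the series differs between compounds; % is set by controls: 0 for no effect and ±100 for the full control effect; nearly all actives have a fitted effect of over 35% in size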
In short: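 1nM USP1/UAF1 + cpd, 15 min RT; start w/ Ub-Rho 150nM final; kinetic FL 480/540 nm, 6 reads q60 s. Buffer 50mM HEPES pH 7.8, 0.5mM EDTA, 1mM TCEP, 0.01% Tween-20, 0.1 mg/ml BSA.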

[20] = measured here: cell count channel max response
[21] = measured here: lipid channel max response
[22] = at 12.8 µM (top of the series), parasite line A
[23] = at 12.8 µM (top of the series), parasite line B

Glucocorticoid receptor (Homo sapiens), sequence (P04150 whole entry, looked up, the tested form may be a part): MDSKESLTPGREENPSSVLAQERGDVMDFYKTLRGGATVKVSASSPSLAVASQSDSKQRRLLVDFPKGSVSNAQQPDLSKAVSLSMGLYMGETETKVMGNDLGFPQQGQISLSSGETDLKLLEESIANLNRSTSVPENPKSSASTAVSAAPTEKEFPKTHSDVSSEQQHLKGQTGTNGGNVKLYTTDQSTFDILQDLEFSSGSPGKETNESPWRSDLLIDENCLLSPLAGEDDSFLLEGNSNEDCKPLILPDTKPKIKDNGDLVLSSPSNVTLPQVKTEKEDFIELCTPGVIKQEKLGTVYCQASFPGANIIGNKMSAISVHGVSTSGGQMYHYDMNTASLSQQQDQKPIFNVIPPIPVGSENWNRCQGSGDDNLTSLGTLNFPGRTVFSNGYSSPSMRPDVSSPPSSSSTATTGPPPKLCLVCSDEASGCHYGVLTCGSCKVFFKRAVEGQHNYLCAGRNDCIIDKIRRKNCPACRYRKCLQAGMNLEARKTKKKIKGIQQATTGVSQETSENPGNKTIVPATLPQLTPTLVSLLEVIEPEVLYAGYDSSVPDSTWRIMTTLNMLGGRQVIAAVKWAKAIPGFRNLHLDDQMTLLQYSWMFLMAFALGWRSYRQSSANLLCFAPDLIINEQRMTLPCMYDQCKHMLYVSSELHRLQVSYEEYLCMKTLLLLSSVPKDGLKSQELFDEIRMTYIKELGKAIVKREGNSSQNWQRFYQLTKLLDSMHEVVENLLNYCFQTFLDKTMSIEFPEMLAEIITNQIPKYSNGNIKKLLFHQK
ATP-dependent 6-phosphofructokinase (Trypanosoma brucei brucei), sequence (O15648 whole entry, looked up): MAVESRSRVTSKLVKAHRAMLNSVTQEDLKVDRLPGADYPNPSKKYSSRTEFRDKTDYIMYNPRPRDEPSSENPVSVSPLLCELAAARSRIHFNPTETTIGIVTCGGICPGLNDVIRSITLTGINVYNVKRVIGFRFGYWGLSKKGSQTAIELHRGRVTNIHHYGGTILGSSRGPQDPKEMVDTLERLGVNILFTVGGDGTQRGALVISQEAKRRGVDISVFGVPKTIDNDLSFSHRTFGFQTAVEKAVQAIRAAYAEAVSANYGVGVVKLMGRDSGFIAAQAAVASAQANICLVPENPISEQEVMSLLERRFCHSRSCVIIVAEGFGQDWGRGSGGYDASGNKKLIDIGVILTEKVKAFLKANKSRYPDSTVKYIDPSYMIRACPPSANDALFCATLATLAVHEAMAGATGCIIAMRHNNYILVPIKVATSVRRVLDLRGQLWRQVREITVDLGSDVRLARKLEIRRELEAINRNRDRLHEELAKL
Luciferin 4-monooxygenase (Photinus pyralis), sequence (P08659 whole entry, looked up): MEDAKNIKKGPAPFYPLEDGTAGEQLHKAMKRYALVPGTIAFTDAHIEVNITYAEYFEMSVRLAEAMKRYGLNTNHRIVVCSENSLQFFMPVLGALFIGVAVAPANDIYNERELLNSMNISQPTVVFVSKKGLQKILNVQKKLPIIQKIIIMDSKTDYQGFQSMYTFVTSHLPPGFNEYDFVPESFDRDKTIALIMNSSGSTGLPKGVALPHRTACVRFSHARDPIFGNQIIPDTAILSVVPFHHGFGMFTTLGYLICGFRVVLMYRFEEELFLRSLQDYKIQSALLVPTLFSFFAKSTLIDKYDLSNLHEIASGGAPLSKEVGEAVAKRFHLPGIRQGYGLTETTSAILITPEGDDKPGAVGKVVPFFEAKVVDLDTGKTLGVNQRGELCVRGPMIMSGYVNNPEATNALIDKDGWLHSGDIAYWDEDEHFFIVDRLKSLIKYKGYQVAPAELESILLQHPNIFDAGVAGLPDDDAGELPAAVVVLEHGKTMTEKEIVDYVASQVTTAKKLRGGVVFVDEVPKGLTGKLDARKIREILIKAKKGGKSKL
3',5'-cyclic-AMP phosphodiesterase 4B (Homo sapiens), sequence (Q07343 whole entry, looked up): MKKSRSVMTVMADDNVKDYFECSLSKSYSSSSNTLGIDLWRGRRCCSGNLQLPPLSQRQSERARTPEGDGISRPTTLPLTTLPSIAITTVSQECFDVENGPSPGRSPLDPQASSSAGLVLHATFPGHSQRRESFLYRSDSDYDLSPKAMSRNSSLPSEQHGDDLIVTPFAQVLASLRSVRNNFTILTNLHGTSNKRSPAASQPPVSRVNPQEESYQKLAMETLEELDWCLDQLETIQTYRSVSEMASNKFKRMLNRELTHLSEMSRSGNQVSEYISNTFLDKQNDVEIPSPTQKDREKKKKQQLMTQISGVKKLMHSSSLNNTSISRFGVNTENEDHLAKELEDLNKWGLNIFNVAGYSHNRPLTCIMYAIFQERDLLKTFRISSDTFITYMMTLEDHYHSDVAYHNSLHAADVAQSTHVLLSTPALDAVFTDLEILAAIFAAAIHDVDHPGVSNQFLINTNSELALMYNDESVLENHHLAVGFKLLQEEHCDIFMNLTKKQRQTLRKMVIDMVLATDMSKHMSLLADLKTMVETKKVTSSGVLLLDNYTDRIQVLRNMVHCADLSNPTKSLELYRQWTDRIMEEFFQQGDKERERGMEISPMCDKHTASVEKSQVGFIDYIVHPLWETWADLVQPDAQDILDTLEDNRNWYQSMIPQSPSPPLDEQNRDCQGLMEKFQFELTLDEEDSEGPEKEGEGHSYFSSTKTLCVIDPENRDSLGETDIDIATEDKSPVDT
Cytochrome P450 1A2 (Homo sapiens), sequence (P05177 whole entry, looked up): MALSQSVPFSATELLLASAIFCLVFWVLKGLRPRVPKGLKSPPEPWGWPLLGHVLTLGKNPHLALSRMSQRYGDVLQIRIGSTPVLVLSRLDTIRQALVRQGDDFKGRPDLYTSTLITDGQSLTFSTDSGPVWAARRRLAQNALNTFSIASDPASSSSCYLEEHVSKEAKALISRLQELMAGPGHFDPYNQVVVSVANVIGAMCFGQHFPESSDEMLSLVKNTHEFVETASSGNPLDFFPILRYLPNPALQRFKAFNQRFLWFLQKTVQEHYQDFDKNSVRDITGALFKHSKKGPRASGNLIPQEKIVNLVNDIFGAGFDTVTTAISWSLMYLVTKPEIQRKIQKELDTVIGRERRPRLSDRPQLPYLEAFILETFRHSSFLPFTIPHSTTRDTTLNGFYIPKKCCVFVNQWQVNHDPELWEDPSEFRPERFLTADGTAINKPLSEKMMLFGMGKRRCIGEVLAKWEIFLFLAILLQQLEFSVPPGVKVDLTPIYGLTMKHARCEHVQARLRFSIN
Ubiquitin carboxyl-terminal hydrolase 1 (Homo sapiens), sequence (O94782 whole entry, looked up): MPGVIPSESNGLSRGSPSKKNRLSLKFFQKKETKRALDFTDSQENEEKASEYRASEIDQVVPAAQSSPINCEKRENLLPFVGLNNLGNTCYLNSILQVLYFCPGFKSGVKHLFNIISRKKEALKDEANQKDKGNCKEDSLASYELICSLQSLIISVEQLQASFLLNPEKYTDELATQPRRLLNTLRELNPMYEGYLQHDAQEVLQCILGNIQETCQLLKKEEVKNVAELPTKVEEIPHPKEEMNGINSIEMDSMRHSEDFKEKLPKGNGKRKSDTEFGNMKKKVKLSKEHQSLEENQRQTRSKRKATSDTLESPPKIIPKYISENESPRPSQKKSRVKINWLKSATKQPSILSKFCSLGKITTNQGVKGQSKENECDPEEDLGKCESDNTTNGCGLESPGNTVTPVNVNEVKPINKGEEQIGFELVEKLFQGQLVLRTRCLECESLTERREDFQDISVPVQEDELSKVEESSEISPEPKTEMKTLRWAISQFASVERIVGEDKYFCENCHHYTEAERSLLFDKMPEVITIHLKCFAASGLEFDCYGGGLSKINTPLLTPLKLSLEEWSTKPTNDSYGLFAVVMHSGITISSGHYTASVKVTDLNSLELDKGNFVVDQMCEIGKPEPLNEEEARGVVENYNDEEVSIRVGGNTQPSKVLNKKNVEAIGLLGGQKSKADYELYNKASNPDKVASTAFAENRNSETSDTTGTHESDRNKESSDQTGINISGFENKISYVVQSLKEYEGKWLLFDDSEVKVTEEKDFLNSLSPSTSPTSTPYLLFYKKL
Cytochrome P450 3A4 (Homo sapiens), sequence (P08684 whole entry, looked up): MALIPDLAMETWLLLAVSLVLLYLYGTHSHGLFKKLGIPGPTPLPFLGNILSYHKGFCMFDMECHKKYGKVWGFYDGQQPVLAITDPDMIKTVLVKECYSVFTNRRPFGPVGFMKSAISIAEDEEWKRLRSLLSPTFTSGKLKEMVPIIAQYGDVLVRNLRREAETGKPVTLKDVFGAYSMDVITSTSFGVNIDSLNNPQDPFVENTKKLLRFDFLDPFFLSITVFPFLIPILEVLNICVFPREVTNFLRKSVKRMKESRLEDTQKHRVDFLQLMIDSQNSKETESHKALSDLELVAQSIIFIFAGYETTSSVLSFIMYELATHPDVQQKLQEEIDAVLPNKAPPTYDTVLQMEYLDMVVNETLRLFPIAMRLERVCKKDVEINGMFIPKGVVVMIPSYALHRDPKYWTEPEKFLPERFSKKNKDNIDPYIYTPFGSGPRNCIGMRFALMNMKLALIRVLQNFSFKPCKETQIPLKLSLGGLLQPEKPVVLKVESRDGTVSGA

CNC[C@H](O)c1ccc(O)cc1
-14.8%: max response [9, 20]
-11.6%: max response [9, 21]
inactive: outcome [1] | Potency [2] | activity change, negative = inhibition ([3]; at 17.2 µM (top of the series)) -22.7% | activity change, negative = inhibition ([3]; at 38 µM (top of the series)) 10.5% | outcome [4] | Potency [5] > 46 µM and > 20.6 µM | Potency [6] > 46 µM and > 20.6 µM | outcome [7] | Potency [8] | activity change, negative = inhibition [9] -0.0081% | Potency [10] | Potency [11] | Potency [12] | activity, negative = inhibition [13, 22] 3.3% | activity, negative = inhibition [13, 23] 13.2% | Potency [14] | Potency [15] | Potency [16] | Potency [17]

CC(=O)O[C@H]1CC[C@@]2(C)C(=CC[C@@H]3[C@H]2CC[C@]2(C)C(=O)CC[C@H]32)C1
-9.47%: max response [9, 20]
-12.6%: max response [9, 21]
inactive: outcome [1] | Potency [2] | activity change, negative = inhibition ([3]; at 17.2 µM (top of the series)) -13.7% | outcome [4] | Potency [5] > 20.6 µM | Potency [6] > 20.6 µM | outcome [7] | Potency [8] | activity change, negative = inhibition [9] -0.861% | Potency [10] | Potency [11] | Potency [12] | activity, negative = inhibition [13, 22] 8.47% | activity, negative = inhibition [13, 23] 10.9% | Potency [14] | Potency [15] | Potency [16] | Potency [17]
active: Potency [18] 12.6 µM

C[N+]1(C)[C@@H]2CC[C@H]1CC(OC(=O)[C@@H](CO)c1ccccc1)C2 (stereo partly specified)
-7.55%: max response [9, 20]
-13.1%: max response [9, 21]
active: activity change, negative = inhibition ([3]; at 17.2 µM (top of the series)) -48.4% | activity change, negative = inhibition ([3]; at 38 µM (top of the series)) -61.2%
inactive: outcome [1] | Potency [2] | outcome [4] | Potency [5] > 46 µM and > 20.6 µM | Potency [6] > 46 µM and > 20.6 µM | outcome [7] | Potency [8] | activity change, negative = inhibition [9] -3.15% | Potency [10] | Potency [19] | Potency [11] | Potency [12] | activity, negative = inhibition [13, 22] -5.22% | activity, negative = inhibition [13, 23] 11.2% | Potency [14] | Potency [15] | Potency [16] | Potency [17]

C[C@H](NC(C)(C)C)C(=O)c1cccc(Cl)c1
-0.478%: max response [9, 20]
inactive: outcome [1] | Potency [2] | activity change, negative = inhibition ([3]; at 17.2 µM (top of the series)) -9.97% | activity change, negative = inhibition ([3]; at 38 µM (top of the series)) -9.57% | outcome [4] | Potency [5] > 46 µM and > 20.6 µM | Potency [6] > 46 µM and > 20.6 µM | outcome [7] | Potency [8] | activity change, negative = inhibition [9] -1.98% | Potency [10] | Potency [19] | Potency [11] | Potency [12] | activity, negative = inhibition ([13]; at 28.7 µM (top of the series), parasite line A) 3.13% | activity, negative = inhibition ([13]; at 28.7 µM (top of the series), parasite line B) 0.713% | Potency [14] | Potency [15] | Potency [16] | Potency [17]
-2.37%: max response [9, 21]
